Measurements reported in PubChem BioAssay AID2012 (Sanford-Burnham Center for Chemical Genomics, 2009).
Hit rate of the full screen: of about 290,000 compounds, about 2,700 (0.93%) were called active. How the calls were made is not given here. Many of the other results were omitted from the sample, so actives are more common in it than they were.

Molecular target: Eukaryotic translation initiation factor 4H (Homo sapiens) (UniProt Q15056)
Experiment: eIF4H binding inhibition – biochemical, uHTS, fluorescence polarization, translation initiation inhibitor project, primary screen (AID 2012);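 further: calls also rest on retests at 20 µM and on dose response follow-up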
Details: eIF4H fluorescence polarization binding assay, stronger effect = higher value

Row | Compound | inhibition (at 35 µM) | inhibition (confirmation average, at 20 µM) [%]
1 | Cc1cccn2c(=O)c(C=O)c(Nc3ccc(S(N)(=O)=O)cc3)nc12 | -1.8% (inactive) | –
2 | CC(/C=N/NC(=O)c1ccncc1)=C\c1ccco1 | 25.2% (inactive) | –
3 | CC1CN(C(=O)CCC(=O)NCCCN2CCC(Cc3ccccc3)CC2)c2cc(Cl)ccc2O1 (centres undefined) | 6% (inactive) | –
4 | CC(NC(=O)COc1ccc(-c2ccccc2)cc1)C1CCCO1 (centres undefined) | -6.9% (inactive) | –
5 | COc1ccc(C(=S)Nc2ccccc2)cc1 | -0.5% (inactive) | –
6 | CC1CCCCN1CCCNc1ccc(C(CC(N)=O)NC(=O)c2ccccc2)cc1[N+](=O)[O-] (centres undefined) | -8.3% (inactive) | –
7 | O=C(O)CCCC(=O)N1N=C(c2ccco2)CC1c1ccco1 (centres undefined) | 7.4% (inactive) | –
8 | Cc1cc(C)c(C(N)=O)c(Cl)n1 | 19.4% (active) | 93.1
9 | O=C(NNS(=O)(=O)c1ccc(F)cc1)c1ccc([N+](=O)[O-])cc1Cl | -5.4% (inactive) | –
10 | COCCn1cnc2c1c(=O)n(CC(=O)NN)c(=O)n2Cc1ccccc1 | -8.7% (inactive) | –
11 | COCCN1C=C2C(=O)C(C)(OC(=O)C3CCCC3)C(=O)C=C2C=C1c1ccsc1 (centres undefined) | 98.2% (active) | –
12 | O=C(COC(=O)c1cccs1)NCc1cccs1 | -7.5% (inactive) | –
13 | COc1ccc(NS(=O)(=O)c2ccc(F)cc2F)cn1 | 65.2% (active) | –
14 | CC1CSc2nnc(CCc3ccccc3)n21 (centres undefined) | -1.5% (inactive) | –
15 | CN(C)S(=O)(=O)c1ccc(N/C=C(\[N+](=O)[O-])S(=O)(=O)c2ccccc2)cc1 | -0.3% (inactive) | –
16 | CCOc1cc(/C=C2\SC(N3CCCC(C)C3)=NC2=O)ccc1O (centres undefined) | 1.3% (inactive) | –
17 | O=C1CC(c2ccccc2)C(=O)N1c1cccc(O)c1 (centres undefined) | -6.1% (inactive) | –
18 | CCOC(=O)c1c(S(=O)(=O)NCC(=O)Nc2ccc(C)cc2)c(C)n(C)c1C | -0.1% (inactive) | –
19 | Cc1ccccc1CN1CCC(C(=O)Nc2ccc(Oc3cccnc3)cc2)CC1 | -4.5% (inactive) | –

Row | Compound | inhibition (at 35 µM) | inhibition (confirmation average, at 20 µM) [%]
20 | C=CCOc1ccc(C(=O)Nc2ccccc2C(=O)N2CCCC2)cc1 | 0.5% (inactive) | –
21 | CCn1c(/C=C/c2ccc([N+](=O)[O-])o2)nc2ccccc2c1=O | 83.6% (active) | 56.8
22 | CCSCc1nc(N)nc(NCCc2ccccc2)n1 | -0.9% (inactive) | –
23 | CCOc1ccc(OCC(=O)Nc2c3c(nn2C(C)(C)C)CS(=O)(=O)C3)cc1 | -13.7% (inactive) | –
24 | Cc1ccc(-c2n[nH]c(=S)n2/N=C/c2cc3c(cc2[N+](=O)[O-])OCO3)cc1 | 29.5% (inactive) | –
25 | O=[N+]([O-])c1cc(Cl)cc(/C=N/NC(=S)Nc2cc(S(=O)(=O)N3CCOCC3)ccc2Cl)c1O | 89.6% (active) | –
26 | COc1ccc(CCNC(=O)CN(C)S(=O)(=O)c2ccc3nc(C)sc3c2)cc1OC | -3% (inactive) | –
27 | CCCNC(=O)CSc1nc(Cc2ccccc2)nc2ccccc12 | -6.2% (inactive) | –
28 | CCN1CCN(CCNC(=O)c2ccc3c(c2)NC(=O)/C(=C\c2ccc(OC)c(OC)c2)S3)CC1 | 22.4% (inactive) | –
29 | CCN(CC)CCOc1ccc2c(c1)C(=NNC(=O)c1ccccn1)c1cc(OCCN(CC)CC)ccc1-2 | -3% (active) | 83.6
30 | COc1ccc(C(C)NC(=S)NC2CCCCC2)cc1OC (centres undefined) | -7.9% (inactive) | –
31 | COc1ccc(C(=O)NC(=S)N2CCCCC2c2cccnc2)cc1OC (centres undefined) | 2% (inactive) | –
32 | CCOCCCN(C(=O)Cn1nnc(-c2ccc(OC)c(OC)c2)n1)C(CC)C(=O)NC1CCCC1 (centres undefined) | -12.4% (active) | 91
33 | Cc1cccc(N2CCN(C(=O)/C=C/c3ccco3)CC2)c1C | 57.3% (active) | 101
34 | O=S(=O)(c1ccc(F)cc1)N1CC=C(c2ccccc2)CC1 | -1.4% (inactive) | –
35 | COc1ccc(Nc2nc(=O)[nH]nc2C)cc1 | 3.5% (inactive) | –
36 | CCOc1ccc(NC(=S)N2CCC(NC(=O)c3ccccc3)CC2)cc1 | -8.9% (inactive) | –
37 | CCOc1ccc(NC(=O)CC(Cc2ccc(Cl)cc2)C(=O)O)cc1 (centres undefined) | -6.5% (inactive) | –
38 | Cc1c(-c2ccccc2)cn2c1-c1ccc(C)n1CC2 | 90.6% (active) | –

Row | Compound | inhibition (at 35 µM) | inhibition (confirmation average, at 20 µM) [%]
39 | Cc1ccc(-c2csc(N(Cc3ccco3)C(=O)c3cccs3)n2)cc1 | -15.6% (inactive) | –
40 | CCN1CCN(CCNC(=O)c2ccc(/C=C3/Sc4ccccc4N(Cc4cccc(C)c4)C3=O)cc2)CC1 | -0.9% (active) | 95.1
41 | Cc1cc(/C=C2/SC(=O)N(CC(=O)N3CCCC3)C2=O)c(C)n1C | 8.5% (inactive) | –
42 | Cn1c(=O)c2ccccc2n(CC(=O)Nc2ccc3c(c2)OCCO3)c1=O | -5.6% (inactive) | –
43 | Oc1ccc(N=Cc2sc3ccccc3c2Cl)cc1 | 105% (active) | 73.8
44 | Clc1c(OCCCn2ccnc2)ccc2ccccc12 | 1.6% (inactive) | –
45 | CCn1c(=O)c2ccccc2n(CC(=O)N2CCCc3ccccc32)c1=O | -6.1% (inactive) | –
46 | CCOC(=O)N1CC=C2C(C#N)=C(N)C(C#N)(C#N)[C@H](c3cccs3)[C@H]2C1 | 63.3% (active) | –
47 | CCC(C)[C@H](NC(=O)N1CCn2c1nc1ccccc12)C(=O)NCc1ccc(OC)cc1 (some centres undefined) | -4.4% (inactive) | –
48 | Cc1cccc(NC(=O)Nc2nnc(-c3ccccc3)o2)c1 | -0.2% (inactive) | –
49 | Cc1ccc2c(c1)N(CC(=O)N1CCC(C)CC1)C(=O)c1cccnc1O2 | -17.4% (inactive) | –
50 | O=C(COC(=O)c1cnc(Cl)c(Cl)c1)NCc1ccco1 | -1.2% (inactive) | –
51 | Oc1cccc(/C=N/Nc2ccc(Cl)nn2)c1O | 24.2% (inactive) | –
52 | Cc1ccc(OCCCCc2c(C)n[nH]c2C)cc1 | -10.3% (inactive) | –
53 | COc1ccc(-c2noc(CNC(=O)C(C)Oc3ccccc3)n2)cc1 (centres undefined) | -4.8% (inactive) | –
54 | CC(C)NC(=O)C(=O)N/N=C/c1ccco1 | -8.2% (inactive) | –
55 | Cc1ccccc1CN1CCNC(=O)C1CC(=O)NCCC1=CCCCC1 (centres undefined) | 5.3% (inactive) | –
56 | O=C(c1cc(=O)c2ccccc2o1)N1CCN(c2ccccc2)CC1 | 1.2% (inactive) | –
57 | O=C(CSc1ncn[nH]1)N/N=C/c1ccc(F)cc1 | -1.2% (inactive) | –
